An excerpt weighted towards active compounds, which were near 3.8% of everything screened.
MPTP block = blocks calcium-induced mitochondrial swelling; isolated mouse mitochondria, Ca2+ swelling absorbance, 30 min; inhibition, % at 10 µM; 360,000 compounds, 1.4% hits; AID 602449;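 active = inhibition of 50% or more, scaled per plate between neutral and stimulator controls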;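 also: 0% = DMSO wells given calcium and 100% = 1 mM EGTA wells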
aDG glyco act = alpha-DG glycosylation activation | Pro5-aDG cells, alpha-DG glycosylation AlphaScreen (IIH6); 0% Pro5, 100% B10-LARGE cell signal | 360,000 compounds, 0.22% hits | activation, % at 10 µM | AID 624168;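 active = activation of at least 8% versus controls, or a plate z-score of at least 8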;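 also: Pro5 are CHO cells carrying HIG-tagged alpha-DG that lacks glycosylation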
Cardio protect = modulators protecting cardiomyocytes from myocardial damage; H9c2 cardiomyocytes, H2O2 injury protection, ATPLite, 2 h; protection from H2O2 cell death, % at 20 µM; 360,000 compounds, 0.63% hits;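 active = compounds giving at least 50% protection of heart cells from peroxide-induced death in the single-dose screen, raw or plate-pattern-corrected value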;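 also: 0% = DMSO wells with peroxide and 100% = DMSO wells without peroxide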
FAS TE block = blocks the thioesterase domain of human fatty acid synthase | P49327 | recombinant FAS-TE, OMFH fluorogenic substrate, fluorescence endpoint | inhibition, % at 15 µM | 360,000 compounds, 0.67% hits;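 active = compounds whose normalised, plate-corrected inhibition of enzyme fluorescence in the single-dose primary screen is 50% or more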;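 also: 0% = DMSO with enzyme and 100% = substrate without enzyme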
Mot1-301 SUMO = blocks SUMOylation pathway, rescuing yeast Mot1-301 growth | S. cerevisiae Mot1-301 growth rescue, ATP luminescence, 38.5C; percent above DMSO median, 100 means doubled | growth rescue, % at 18.8 µM | 320,000 compounds, 1% hits;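 active = every valid replicate shows activation above 250% relative to neutral control wells; inactive = the rest, any valid replicate at or below 250%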;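 also: OY570 slx delta 5 strain wells were the positive control but not used for scaling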
CR mimetic SO = yeast age-related superoxide inhibition as caloric restriction mimetic; S. cerevisiae aged cells, superoxide DHE fluorescence; stronger effect = lower value; superoxide response (% of plate mean), % at 10 µM; 330,000 compounds, 0.18% hits; AID 2690;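 active = superoxide response under a set limit, about three screen SD below normal, cut at about 65% in these data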;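 also: yeast aged for seven days with compound at 30 °C before DHE staining; 100% = average MFI of all compound-treated wells on the plate with controls excluded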
Superoxide pick = yeast aging superoxide inhibition, cherry pick confirmation. shares compounds with CR mimetic SO. S. cerevisiae aging, superoxide DHE fluorescence; stronger effect = lower value. superoxide response (% of plate), % at 10 µM. 850 compounds, 1% hits;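 active = superoxide signal below 65% of the plate average of sample wells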;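 also: cells aged with compound for 7 days at 30 degrees C before staining; 100% equals mean DHE fluorescence of all compound wells on the plate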
DHE fluor count = compound alters DHE oxidation or fluorescence in yeast. S. cerevisiae BY4741, flow cytometry; stronger effect = lower value. AID 435000. 850 tested, under 10 active. shares compounds with CR mimetic SO. fluorescence response, % at 10 µM;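 active = fluorescence response below 15%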;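 also: percent of the mean fluorescence averaged over all compound wells on the plate; lower means stronger quenching of DHE signal or ROS scavenging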
The depositor's hits bear a star; / = not tested or not shown.

SMILES | MPTP block | aDG glyco act | Cardio protect | FAS TE block | Mot1-301 SUMO | CR mimetic SO | Superoxide pick | DHE fluor count
C[C@@H]1CN([C@H](C)CO)C(=O)c2cc(NC(=O)Nc3ccc(C(F)(F)F)cc3)ccc2O[C@H]1CN(C)S(=O)(=O)c1cccs1 | 1.0 | -0.4 | -3.4 | 15.5 | -16.3 | 98.0 | / | /
COc1ccc(C(=O)Nc2ccccc2C(=O)NCc2cccnc2)cc1 | -0.7 | 0.1 | 4.6 | -2.4 | 13.1 | 99.3 | / | /
O=C(Cn1cnc2scc(-c3ccc(Cl)cc3)c2c1=O)N1CCOCC1 | 0.7 | -0.1 | -4.0 | -3.4 | 14.3 | 73.9 | / | /
COc1cccc(NC(=O)Nc2ccc3c(c2)nc(C)n3C)c1 | 2.3 | -0.3 | -32.9 | -11.0 | -31.2 | 60.6* | 108.2 | 112.3
O=C(CCNS(=O)(=O)c1c(Cl)cccc1Cl)N1CCCC1 | 0.2 | 0.0 | 1.1 | -9.0 | -12.5 | 94.6 | / | /
COc1ccc(-c2cn3c(C)c(C(=O)Nc4ccncc4)sc3n2)cc1 | 1.2 | 4.2 | -20.3 | -0.4 | -11.6 | 92.5 | / | /
CCOC(=O)c1ccc(NC(=O)Nc2ccn(C)n2)cc1 | 1.4 | 0.3 | -5.6 | -7.7 | -21.2 | 62.9* | 102.6 | 95.6
Cc1ccc2nc(NC(=O)C3CCN(S(=O)(=O)c4cccc5nsnc45)CC3)sc2c1 | 0.0 | -0.2 | 2.5 | 8.3 | 0.3 | 107.1 | / | /
Cc1ccc(C2CC2C(=O)NNC(=S)Nc2cccc(C)c2)cc1 (configuration not stated) | 9.0 | 0.0 | -4.1 | 0.2 | 0.6 | 85.8 | / | /
Cc1c(Cc2ccccc2)c(NCCN(C)C)n2c(nc3ccccc32)c1C#N | -4.1 | 0.1 | -1.9 | 7.1 | -22.3 | 58.7* | 81.8 | 119.4
CNC(=O)COc1ccc(Nc2nnc(-c3ccc(C)c(S(N)(=O)=O)c3)c3ccccc23)cc1 | 1.5 | -0.1 | 4.9 | -1.5 | 12.7 | 41.8* | 101.4 | 92.0
COc1ccc(C2=Cc3ccccc3C(CC(=O)C3CC3)N2c2ccc(C#CCCO)cc2)cc1 (configuration not stated) | -1.6 | 0.1 | / | 8.4 | / | / | / | /
CCCN(C(=O)Cc1c(C(=O)O)n(C)c2ccccc12)c1cccc(C)c1 | 2.0 | 0.0 | 1.6 | 6.4 | 20.5 | 111.1 | / | /
O=C(c1ccco1)N1CCN(C(c2coc3ccc(Cl)cc3c2=O)c2nnnn2C2CCCC2)CC1 (configuration not stated) | -2.8 | 0.0 | 43.3 | 16.8 | -15.2 | 118.2 | / | /
Cc1ccc(N=C2NC(=O)/C(=C/c3cccs3)S2)cc1C | 10.5 | 0.2 | -8.8 | -0.6 | 9.4 | 59.4* | 93.5 | 90.4
COc1cc(CNC[C@H]2O[C@@H](n3ccc(N)nc3=O)[C@H](O)[C@@H]2O)ccc1OCc1cccc(Cl)c1 | -1.8 | 0.0 | 0.5 | -6.8 | / | / | / | /
COc1ccccc1NC(=O)C(=O)N/N=C(\C)CC(=O)Nc1ccccc1C(F)(F)F | -0.9 | -0.2 | 1.2 | 0.8 | 18.4 | 100.8 | / | /
CCOC(=O)NC(=O)/C(C#N)=N\Nc1cccc(OC)c1 | -0.6 | -0.1 | -1.3 | -3.8 | 210.8 | 102.0 | 121.9 | 124.5
O=C(N=C1SC2CS(=O)(=O)CC2N1c1cccc(F)c1)C1CC1 (configuration not stated) | -1.7 | -0.1 | 1.1 | -3.3 | 8.5 | 94.4 | / | /
C=CCNc1ncnc2c1cnn2-c1ccc(C)cc1C | -0.3 | -0.1 | -13.1 | -6.6 | 0.7 | 97.5 | 100.9 | 97.9
CCCCCc1ccc(OCCCC[n+]2cccc(C)c2)c(CCCCC)c1 | 10.0 | 0.3 | -22.4 | -16.6 | -2.4 | 100.2 | 104.9 | 89.0
CCCC(C)NC(=O)Cc1ccc(Br)cc1 (configuration not stated) | 0.4 | -0.1 | -1.6 | -6.0 | -5.9 | 99.5 | / | /
CC(C)n1c(=O)c2c(O)cc(=O)oc2c2ccccc21 | 0.1 | -0.2 | 5.1 | -10.4 | 13.5 | 71.4 | 87.0 | 97.7
COc1cc(C(=O)OCC(=O)NCCC2=CCCCC2)cc(OC)c1OC | 0.1 | 1.7 | -3.8 | -3.3 | / | / | / | /
O=C(c1ccccn1)N1CCCC(N2CCN(c3cccc(C(F)(F)F)c3)CC2)C1 (configuration not stated) | 0.3 | 0.0 | -3.2 | -5.3 | 36.8 | 123.0 | / | /
SMILES | MPTP block | aDG glyco act | Cardio protect | FAS TE block | Mot1-301 SUMO | CR mimetic SO | Superoxide pick | DHE fluor count
O=S(=O)(NCc1ccccc1)c1ccc(-c2cnc(C3CC3)o2)cc1 | -0.6 | 0.6 | -10.3 | 1.1 | -13.6 | 98.3 | / | /
COc1cc([N+](=O)[O-])ccc1NC(=O)Nc1cccnc1 | 2.0 | -0.3 | -6.2 | 5.1 | -0.6 | 111.9 | / | /
C[C@@H](C(=O)OCC(=O)NCCc1ccc(S(N)(=O)=O)cc1)N1C(=O)C2CCCCC2C1=O (some centres not stated) | -1.0 | -0.4 | 5.3 | -0.3 | -12.5 | 65.4* | 101.2 | 94.3
COc1ccccc1C1=NN(C(=O)c2ccccc2)C(c2ccc(Br)cc2)C1 (configuration not stated) | 1.0 | 0.2 | -2.5 | 22.3 | 14.1 | 60.1* | 101.0 | 97.6
Cc1ccc([C@H]2N[C@]3(CCCN(Cc4ccc(Br)cc4)C3=O)[C@H]3C(=O)N(Cc4ccccc4)C(=O)[C@@H]23)cc1 | 0.4 | 0.1 | 6.6 | 33.2 | / | / | / | /
CCOc1ccccc1C(=O)N1CCN(c2cccc(Cl)c2)CC1 | 1.3 | 0.0 | -2.5 | -1.6 | -9.6 | 119.5 | 97.5 | 90.8
O=C(O)CN(c1ccccc1F)S(=O)(=O)c1ccccc1 | 1.0 | 0.0 | 4.4 | -8.2 | -6.3 | 94.9 | 93.8 | 93.7
NS(=O)(=O)c1ccc(CCNC(=O)CNC(=O)COc2ccccc2)cc1 | -0.1 | 0.2 | 10.4 | -2.9 | 9.4 | 55.3* | 97.8 | 89.5
Cn1c(=O)c2c(nc(CN3CCOCC3)n2CCN2CCOCC2)n(C)c1=O | 0.3 | 0.1 | 2.6 | -8.1 | -2.8 | 59.7* | 94.4 | 92.1
OCCCCNCc1ccc(OCc2ccc(Cl)cc2Cl)cc1 | 1.2 | 1.8 | -21.1 | -5.9 | 34.9 | 102.5 | / | /
Nc1[nH]c(C(=O)c2ccccc2)c(-c2ccncc2)c1C(=O)NC1CC1 | -0.2 | -0.3 | / | -7.9 | / | / | / | /
Cn1nccc1C(=O)N1CCN(c2ccccc2Cl)CC1 | -0.2 | -0.6 | 5.4 | -8.1 | 4.3 | 115.7 | / | /
CN(C(=O)CN1CCN(c2ccc([N+](=O)[O-])cn2)CC1)c1ccccc1 | -0.1 | 0.2 | -3.6 | 1.2 | -18.0 | 130.0 | 96.4 | 103.2
Cc1[nH]c2ccccc2c1N=Nc1cccc(C(=O)O)c1 | 1.3 | -0.1 | 3.2 | -8.8 | 9.3 | 100.4 | / | /
Cn1c(=O)c2[nH]c(N=NNc3ccccc3F)nc2n(C)c1=O | 2.2 | 0.4 | 2.6 | -1.9 | 8.1 | 103.5 | / | /
COCCCNC1=C(Cl)C(=O)c2ccccc2C1=O | 2.2 | 3.2 | -13.8 | 1.6 | 12.2 | 146.7 | / | /
CC(=O)Nc1ccc(Nc2nnc(-c3ccc(C)c(S(N)(=O)=O)c3)c3ccccc23)cc1 | -1.0 | -0.1 | -1.7 | -3.7 | -3.4 | 90.2 | 105.9 | 89.9
COc1ccc(NC(=O)CCc2nc(-c3ccc(C)cc3)no2)cc1Cl | 19.8 | 3.0 | -17.2 | 21.4 | -7.0 | 95.6 | / | /
CC(C)(C(=O)N1CCC1(C)C(=O)NS(=O)(=O)c1cccc(C#N)c1)c1ccccc1 (configuration not stated) | -0.9 | -0.1 | 1.2 | -7.7 | / | / | / | /

High-throughput results from PubChem BioAssay.
